# PubChem BioAssay (NCI)
# The panel holds about 79,000 compounds, 15% with a hit somewhere; the sample as a whole holds those more often. Values without a mark were called inactive. The source made the active and inactive calls. Cut-off read from the data, not from the text of the source: active = growth inhibition above about 70%; inactive = the rest.
# Experiments:
# [1] = NCI Yeast Anticancer Drug Screen. Data for the rad50 strain (AID 155);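 note: 0% = growth of vehicle-only cultures of the same strain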; settings: S. cerevisiae rad50 strain growth inhibition, active compounds read high
# Summary of the method: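 Vehicle-treated cultures provide the reference for the growth inhibition reported for compound-exposed, repair-deficient yeast.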
# [2] = NCI Yeast Anticancer Drug Screen. Data for the mec2-1 strain (AID 157); settings: S. cerevisiae mec2-1 strain, active compounds read high
# Summary of the method: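 Readout is yeast growth inhibition, normalised to vehicle-treated controls, in the mec2-1 strain exposed to compound.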
# [3] = NCI Yeast Anticancer Drug Screen. Data for the sgs1 mgt1 strain (AID 161);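 note: 0% = growth of cultures given vehicle only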; settings: S. cerevisiae sgs1 mgt1 strain, active compounds read high
# Summary of the method: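 Percent growth inhibition was derived by comparing compound-exposed mutant yeast with vehicle-exposed cultures. The strain carries alterations in DNA damage repair.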
# [4] = NCI Yeast Anticancer Drug Screen. Data for the cln2 rad14 strain (AID 165);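 note: 0% = growth equal to vehicle treated cultures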; settings: S. cerevisiae cln2 rad14 strain, active compounds read high
# Summary of the method: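 Relative to vehicle controls, growth inhibition of compound-treated cln2 rad14 yeast was recorded.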
# [5] = NCI Yeast Anticancer Drug Screen. Data for the bub3 strain (AID 167); settings: S. cerevisiae bub3 mutant strain, active compounds read high
# Summary of the method: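 Mutant yeast screening strain plus compound; vehicle-treated cultures serve as the 0% inhibition reference.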
# [6] = NCI Yeast Anticancer Drug Screen. Data for the mlh1 rad18 strain (AID 175); settings: S. cerevisiae mlh1 rad18 strain growth inhibition, active compounds read high
# Summary of the method: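 Test agents were incubated with a yeast strain of defined genotype (DNA damage repair defect). Inhibition of growth was derived by comparison with vehicle-exposed cultures.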
# [7] = at 5.0 µM (retest, dose inferred, filed as 0.5)
# [8] = at 50.0 µM (retest, dose inferred, filed as 5.0)
Compound,"growth inhibition [1, 7]","growth inhibition [1, 8]",growth inhibition ([1]; at 50.0 µM),"growth inhibition [2, 7]","growth inhibition [2, 8]",growth inhibition ([2]; at 50.0 µM),"growth inhibition [3, 7]","growth inhibition [3, 8]",growth inhibition ([3]; at 50.0 µM),"growth inhibition [4, 7]","growth inhibition [4, 8]",growth inhibition ([4]; at 50.0 µM),"growth inhibition [5, 7]","growth inhibition [5, 8]",growth inhibition ([5]; at 50.0 µM),"growth inhibition [6, 7]","growth inhibition [6, 8]",growth inhibition ([6]; at 50.0 µM)
COC1OCCC[CH]1[Hg][Cl] (stereo not given),98% (active),99% (active),99.2% (active),100% (active),99% (active),99.3% (active),99% (active),99% (active),99.5% (active),99% (active),99% (active),99.3% (active),99% (active),99% (active),99.5% (active),99% (active),99% (active),99.2% (active)
CC(=O)NC1C(O[C@H]2CC[C@@]3(C)C(CC[C@]4(C)C3CC=C3C5CC(C)(C)CC[C@]5(C(=O)O)CCC34C)C2(C)C)OC(CO)C(O)C1O (stereo not given in full),42%,98% (active),91% (active),69%,99% (active),92.8% (active),44%,99% (active),90.2% (active),74% (active),99% (active),91% (active),77% (active),98% (active),91.2% (active),48%,99% (active),90% (active)
CC12CCC3C(CCC4Cc5nc6nnnn6cc5CC43C)C1CCC2O (stereo not given),4%,79% (active),55%,20%,71% (active),40.9%,14%,85% (active),51%,4%,44%,29.6%,2%,38%,53.8%,11%,82% (active),47%
COc1ccccc1C(Cc1ccc(N2C(N)=NC(N)=NC2(C)C)cc1)C(=O)Nc1ccc(S(=O)(=O)F)cc1 (stereo not given),3%,15%,90.1% (active),12%,2%,95% (active),1%,22%,99.2% (active),-2%,-5%,55.4%,-3%,-4%,98.8% (active),2%,18%,99% (active)
Nc1cccc([As]=S)c1 (stereo not given),7%,99% (active),98.5% (active),11%,99% (active),98.9% (active),-9%,100% (active),91.5% (active),13%,98% (active),96.9% (active),-4%,99% (active),98.8% (active),15%,99% (active),98.8% (active)
CC1(OO)CCC2CC1C2(C)C (stereo not given),9%,77% (active),90.2% (active),6%,99% (active),99.6% (active),-2%,68%,99.4% (active),4%,65%,82.7% (active),-1%,95% (active),99.5% (active),13%,94% (active),98.2% (active)
CC1=NNC(=O)C1(Br)Br,-2%,21%,8.7%,-3%,9%,11.9%,2%,16%,14.2%,13%,31%,69.6%,1%,75% (active),43.1%,-13%,-2%,-23.8%
O=C1OCC2CC3C4C=CC(C4)C3C12 (stereo not given),40%,99% (active),99.2% (active),47%,100% (active),99.5% (active),69%,99% (active),99.4% (active),4%,99% (active),99% (active),20%,99% (active),99.4% (active),77% (active),99% (active),99.2% (active)
CCCCCc1cc(O)c(CCCC)c(O)c1,-107%,87% (active),99.4% (active),-39%,63%,99% (active),-43%,90% (active),99% (active),-47%,32%,99.1% (active),-56%,83% (active),99.2% (active),-92%,87% (active),99% (active)
NC(=O)c1cc([N+](=O)[O-])c(Cl)c([N+](=O)[O-])c1Cl,34%,65%,88.9% (active),41%,78% (active),86.7% (active),83% (active),98% (active),91.5% (active),91% (active),100% (active),90.3% (active),66%,97% (active),88.2% (active),39%,61%,88.3% (active)
